KDM5B inh = KDM5B demethylase inhibition; hit rate 2.6% among 220,000; Potency, µM (titrated, usually from 57.7 µM), most hits filed as inhibitors; KDM5B demethylase, FDH-coupled NADH fluorescence (FDH is formaldehyde dehydrogenase); AID 1347165; active means well fitted inhibition curve with a large enough effect; further: 0% is about no effect; nearly all actives have a fitted effect of over 70% in size
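Compound dilutions met 200 nM (final) KDM5BΔAP for 10 min at room temperature before substrate addition. The substrate mix held 12.5 µM H3K4me3 with cofactors 25 µM α-ketoglutarate and 50 µM Fe²⁺. NADH signal gain over 30 min defined activity.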
The depositor's hits bear a star; i = inactive. The entries come from a sample that favours hits as a whole. Potency means the concentration at half of the fitted maximal effect.

SMILES	KDM5B inh
COc1ccc(-c2ccc3nnc(CNC(=O)c4ccoc4)n3n2)cc1	32µM*
COc1cccc(-c2cc3c(=O)n(CCNC(=O)Cc4ccc(F)cc4)ccn3n2)c1	i
COCC(=O)N[C@H]1C[C@H]2C(=O)Nc3ccccc3C(=O)N2C1	i
COc1ccc2c(ccn2CC(=O)Nc2ccc3c(c2)OCO3)c1	i
CN(C)c1cccc(-c2cnc(Nc3ccncc3)c3c2CCO3)c1	28µM*
O=C(NCc1cccc(C(F)(F)F)c1)C1CCN(C(=O)c2cccc3ccccc23)CC1	i
CCOC(=O)CCNC(=O)N1CCC(Oc2ncccc2C(=O)N2CCCCC2)C1 (centres undefined)	i
CCCOc1ccc(/C(O)=C2/C(=O)C(=O)N(CCN3CCOCC3)C2c2ccccc2)cc1 (centres undefined)	i
O=C(c1ccc(Cn2cccn2)o1)N1CCCC2(CCC(=O)N(C3CC3)C2)C1 (centres undefined)	i
O=C(NCCc1ccc(C(F)(F)F)cc1)c1cccc2ncccc12	i
Cc1ccc(Cl)cc1Nc1ncncc1-c1nc(-c2ccccc2)no1	25µM*
COc1ccc(-n2nc3n(c2=O)CCN(C(=O)c2ccccc2F)C3)cc1	i
O=C(C[C@@H]1CCNC[C@@H]1Cc1cc(COc2ccccc2)on1)N1CCC(Cc2ccccc2)CC1	i
O=C(Cc1c(F)cccc1Cl)N[C@@H]1CCOC[C@H]1OCCO	i
O=C(O)c1nn(Cc2nc3ccccc3o2)c(=O)c2ccccc12	i
CCOCCCNC(=O)c1ccccc1C	i
CC(=O)N(Nc1ccccc1)c1ccccc1	i
COc1cc(C(=O)NCC(c2cccs2)S(=O)(=O)c2cccs2)cc(OC)c1OC (centres undefined)	i
CC(C)CCNC(=O)c1ccc2c(c1)CC(=O)N2Cc1ccccc1	i
CN(C(=O)Cc1cccc(Cl)c1)C1CCc2ccccc21 (centres undefined)	i
COc1ccc([C@@H](NC(=O)c2sc(C)nc2C)C2CC(O)C2)cn1 (some centres undefined)	i
CNc1ccc(C(=O)N2CCC(CCn3cccn3)CC2)cn1	22µM*
COc1ccc(-c2nnc3ccc(N4C[C@@H](C)O[C@@H](C)C4)nn23)nc1	i
CC(=O)Nc1ccc(NS(=O)(=O)c2cc3c4c(c2)CC(=O)N4CCC3)cc1	i
CCS(=O)(=O)Nc1ccc(C2(C(=O)NCC3CCCO3)CCCCC2)cc1 (centres undefined)	i
SMILES	KDM5B inh
CC1=C(C(=O)OC(C)C)C(c2ccc(Cl)cc2Cl)CC(=O)N1 (centres undefined)	i
COc1ccc(-c2ccnc3nc(C4CC4)nn23)cc1	16µM*
Cn1ccc2c(C(=O)NCc3cccnc3)nc(-c3ccc(CO)cc3)cc21	i
COc1ccc(Nc2c(-c3ccc(N4CCOCC4)cc3)nc3ncccn23)cc1OC	i
COc1cccc(-c2cc3c(=O)n(CCNC(=O)c4ccc(C)cc4)ccn3n2)c1	18µM*
c1ccc(-c2nnc([C@H]3CCN(Cc4ccc5c(c4)OCO5)C3)o2)cc1	i
COc1ccccc1-c1nc(C(=O)NC2CC2)n2ccccc12	i
O=C(CN1C(=O)c2ccccc2C1=O)Nc1cccc2cccnc12	i
O=C(C1CCCC1)N1CCN(c2nc3ncccc3o2)CC1	32µM*
Cc1ccc(CCC(=O)N[C@H](C2CCNCC2)C2CC(O)C2)cc1C (some centres undefined)	i
CCC(=O)N1CC(C(=O)Nc2ccccn2)C2(CCOCC2)C1 (centres undefined)	i
CC1=C(C#N)C(NC(=O)CC(C)C)(C(F)(F)F)C(=O)N1 (centres undefined)	i
CCOc1ccccc1C(=O)N1CCN(c2cc(-c3ccc(OC)cc3)[nH]n2)CC1	i
COc1ccccc1-c1cnc(Nc2cccc(N[S+](C)(=O)[O-])c2)c2c1CCO2	25µM*
COc1ccc(C(=O)N2CCCC(c3nn(-c4ccc(Cl)cc4)c(=O)[nH]3)C2)cc1 (centres undefined)	i
N#Cc1ccccc1-c1ccc(-c2cn(Cc3nnc4ccccn34)nn2)o1	28µM*
COCCOc1ccc(-c2noc([C@@H]3CCCN3Cc3c[nH]c4ccccc34)n2)cn1	i
c1ccc(-c2nnc3ccc(-c4ccoc4)nn23)nc1	32µM*
Cc1ccc(-n2ncc(C(=O)NCc3ccccn3)c2C2CCN(C(=O)OC(C)(C)C)CC2)c(C)c1	i
CCCCN1C(=O)[C@@H]2C[C@@H](O)CN2C2(CN(Cc3ccc(F)c(F)c3)C2)C1=O	i
O=C(Nc1ncc(-c2ccccc2)c2c1OCC2)c1ccncc1	i
Cc1ccnn1CCC(=O)Nc1nn(C)c2cccc(N3CCOCC3)c12	28µM*
Cc1noc(C)c1CC(=O)N1CCCC(Cc2noc(-c3cccnc3)n2)C1 (centres undefined)	i
CCCC1Cc2c(sc3nc(SCc4ccccc4)nc(N)c23)CO1 (centres undefined)	i
c1ccc(COC2C3COC(O3)C(OCc3ccccc3)C2OCc2ccccc2)cc1 (centres undefined)	i
SMILES	KDM5B inh
O=C(C1CCCC1)N1CC2(CCN(C3COC3)C2)OCc2ccccc21 (centres undefined)	i
CCC1(CC)CC1C(=O)N1CCc2onc(-c3cccc(F)c3)c2C1 (centres undefined)	i
Clc1ccccc1CN1CC[C@H](c2nnc(-c3ccccc3)o2)C1	i
O=C(CCn1ccn2nc3c(c2c1=O)CCCC3)Nc1cccc(F)c1	i
CCOc1ccccc1CN1CCNC(=O)C1CC(=O)NCc1ccccn1 (centres undefined)	i
NC(=O)C1CCN(c2cc(-c3noc([C@@H]4CCCN4Cc4ccc(F)c(F)c4)n3)ccn2)CC1	25µM*
O=C(Cc1cccc(F)c1)N1CCC(c2nc(C3CCOCC3)no2)CC1	i
Cn1cc(CN2CCN(c3ccc(C#N)cn3)CC2)c(-c2ccccc2)n1	i
CC(C)NC(=O)c1ccc(-c2nnc3ccc(NC(=O)C4CCC4)cn23)cc1	25µM*
Cc1c(C(=O)NCc2ccc(F)cc2)sc2nc(-c3ccccc3)cn12	i
CCCCCC(=O)Nc1nc2c(s1)C[C@@H]1[C@](C)(CO)[C@H](O)CC[C@@]1(C)[C@@H]2CC(=O)Nc1ccccc1	i
Cn1cc(CC(=O)N2CCCc3ncc(C(=O)NCCc4ccccc4)cc32)c2ccccc21	i
CC(C)CNC(=O)N1CCc2nc(OCC3CC3)ccc2C1	i
O=S(=O)(NC(c1ccccc1)C1CC1)c1cccs1 (centres undefined)	i
CN(Cc1ccccc1)Cc1cn(C[C@H]2O[C@@H](CC(=O)N(C)Cc3ccccc3)[C@H](O)[C@@H]2O)nn1	i
O=C(Cn1c(=O)nc(-c2ccccc2)c2ccccc21)NCc1ccc(F)cc1	i
CN(C)c1ccc(C(=O)NC2CCN(c3cc(-c4ccccc4)[nH]n3)C2)cc1 (centres undefined)	14µM*
CCCN1CCN(c2ncnc3sc(C(=O)Nc4ccc(OC(F)(F)F)cc4)c(C)c23)CC1	i
CC(C)NC(=O)N[C@H]1CCN2C(=O)c3cc(-c4ccccc4)ccc3NC(=O)[C@H]12	i
CNCC(=O)N1CCc2nc(N)nc(NCc3ccccc3F)c2CC1	i
COc1ccc(-c2cc(N3CCCC(NC(=O)c4ccc(N(C)C)cc4)C3)n[nH]2)cc1 (centres undefined)	25µM*
CCNC(=O)C1CCN(S(=O)(=O)c2ccc3c(c2)CCCN3C(C)=O)CC1	i
CC(C)Cc1cc(C(=O)N2C[C@H](C3CC3)[C@@H](N)C2)n(C)n1	i

Screening results deposited in PubChem by National Center for Advancing Translational Sciences (NCATS).
